# In the library only some 19% were active in any assay of this set; here they are far more common.
# HT1080 IDH1KD tx – qHTS for induction of synthetic lethality in tumor cells producing 2HG: qHTS for the HT-1080-IDH1KD cell line | HT-1080 IDH1 knockdown viability, ATP luminescence, 48 h | Potency, µM (doses to about 46.1 µM), for inactives: at the top dose activity, negative = toxicity, usual class: cytotoxic | hit rate 2% among 360,000;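 note: potency is the fitted concentration of half-maximal effect; 0% = DMSO wells and -100% = cell-free medium wells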
#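 % activity derives from luminescence (CellTiter-Glo), normalised to DMSO and no-cell wells. HT-1080-IDH1KD cells, 750/well, had 48 h compound exposure at 37 °C.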
# IL1B secr inh – qHTS for Inhibitors of Inflammasome Signaling: IL-1-beta AlphaLISA Primary Screen. hit rate 4.7% among 360,000. activity change, % at 57.5 µM. AID 743279, 2014. THP-1 LPS/ATP IL-1B secretion, AlphaLISA, 16 h; stronger effect = lower value; in the data active = activity change below about -50%; inconclusive = mostly about -30% to -49%
#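 THP-1 cells pretreated 1 hr with compounds (up to 57.5 uM final), then stimulated with LPS (250 ng/mL final) plus ATP (1.25 mM final); secreted IL-1B measured by AlphaLISA after 16 hr, decreased signal indicating inhibition.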
# uPA surface inh – qHTS for Inhibitors of Cell Surface uPA Generation. cell surface uPA generation assay, qHTS. Potency, µM (titrated, usually from 38.3 µM), inactives show at the top dose activity change, negative = inhibition, usual class: inhibitors. hit rate 0.31% among 330,000. AID 540303, 2011; active = well fitted inhibition curve with a large enough effect; inconclusive = small, poorly fitted or top-dose-only effect; inactive = no such curve, though single readings can be large or run the other way; tested in mouse RAW 264.7 cells; note: potency is the fitted concentration of half-maximal effect; nearly all actives have a fitted effect of over 55% in size
# HT1080NT lethal – qHTS for induction of synthetic lethality in tumor cells producing 2HG: qHTS for the HT-1080-NT fibrosarcoma cell line | Potency, µM (titrated, usually from 46.1 µM), for inactives: at the top dose activity, negative = less viability, usual class: cytotoxic | HT-1080-NT fibrosarcoma viability, CellTiter-Glo ATP luminescence, 48 h | hit rate 1.6% among 360,000;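 note: NT is the 2HG producing partner of a matched IDH1 knockdown line; potency is the fitted concentration of half-maximal effect; 0% = DMSO-treated cells and -100% = media-only wells without cells; nearly all actives have a fitted effect of over 55% in size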
#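 HT-1080-NT fibrosarcoma cells (2HG-overproducing), 750 cells/well in RPMI with 5% FBS, dosed after 2 h and incubated 48 h at 37C. CellTiter-Glo luminescence normalized to DMSO and no-cell wells; concentration-response curves fitted and classed.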
# TDP1 cell noCPT – qHTS for Inhibitors of human tyrosyl-DNA phosphodiesterase 1 (TDP1): qHTS in cells in absence of CPT. DT40 Tdp1-/- hTDP1 cells, no CPT, ATP luminescence, 48 h. Potency, µM (titrated, usually from 46.2 µM), for inactives: top-dose activity change, negative = growth inhibition, hits mostly inhibitors. hit rate 15% among 420,000; note: potency is the fitted concentration of half-maximal effect; nearly all actives have a fitted effect of over 55% in size
#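 No-CPT arm: Tdp1-/-;hTDP1 DT40 cells (400/well) plus compounds, incubated ≥48 hr at 37 °C. Readout CellTiter-Glo luminescence.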
# TDP1 cell CPT – qHTS for Inhibitors of human tyrosyl-DNA phosphodiesterase 1 (TDP1): qHTS in cells in presence of CPT | AID 686979, 2013 | chicken DT40 Tdp1-/-;hTDP1 cells + 20 nM CPT, ATP luminescence, 48 h | hit rate 12% among 420,000 | Potency, µM (top dose mostly 46.2 µM), for inactives: at the top dose activity change, negative = growth inhibition, hits mostly inhibitors; note: potency is the fitted concentration of half-maximal effect; nearly all actives have a fitted effect of over 55% in size
#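 Cell growth measured by CellTiter-Glo luminescence after a minimum 48 h, 37 C compound exposure with 20 nM CPT in Tdp1-knockout DT40 cells stably expressing hTDP1, seeded 400/well; qHTS titration format.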
# Numbers without * were called inactive; ? = inconclusive; nt = no result shown; [ ] = remark or other dose. Unless noted, calls come from the whole dose curve; as a rule, active = well fitted curve in the direction sought with a large enough effect; inconclusive = small, poorly fitted or top-dose-only effect, or another doubt; inactive = no such curve, though single readings can be large; an effect the other way counts as inactive or inconclusive. Unless noted, % is set by controls: 0 for no effect and ±100 for the full control effect.
SMILES,HT1080 IDH1KD tx,IL1B secr inh,uPA surface inh,HT1080NT lethal,TDP1 cell noCPT,TDP1 cell CPT
CCOC(=O)/C(=N/Nc1ccc(C)cc1)S(=O)(=O)c1ccc(Cl)cc1,?,?,-10%,?,?,16µM*
CCOc1ccc(-c2cc3cc(OC)c(OC)cc3c(C)n2)cc1,6%,23,5%,20%,?,-28%
CCOc1ccc(OCC)c(NC(=O)C2CCCN(S(=O)(=O)c3cccs3)C2)c1 (configuration not stated),2%,-25,-1%,2%,16µM*,?
COc1ccc2nc(NC(=O)c3cccc(-c4cc5ccccc5oc4=O)c3)sc2c1,18µM*,-6,2%,15µM*,16µM*,16µM*
O=C(Nc1cccc2c1CCCC2)c1cc(C2CCCCN2C(=O)OCCF)on1 (configuration not stated),-22%,8,nt,-26%,9.2µM*,9.2µM*
C=CC[C@@H](CC(=O)N[C@@H](CO)Cc1ccccc1)C(=O)NC[C@@H](OC(=O)[C@@H](CC=C)CC(=O)OC(C)(C)C)c1ccccc1,-6%,-10,5%,-2%,?,21µM*
CC1CCC2(CC1)C(Nc1cccc(Cl)c1)=NC(=S)N2CC#N (configuration not stated),-26%,-4,-3%,?,16µM*,?
COc1ccc(CCCc2nnc(SCC(=O)Nc3ccc(F)cc3)o2)cc1C,nt,nt,nt,nt,-17%,-13%
CCOc1cc(NC(=S)NC)c(OCC)cc1NC(=O)c1ccc(OC)cc1,22%,3,6%,11%,?,-14%
Cc1ccc(OCCn2c(=S)[nH]c3ccccc32)c(C(C)C)c1,?,30,-15%,-27%,?,26µM*
COc1ccccc1CNC(=O)c1cc(-c2ccccc2)nn1CC1CC(c2cccnc2)=NO1 (configuration not stated),7%,-4,9%,4%,?,?
COc1ccc(CCNC(=O)c2cnccn2)cc1,-8%,-8,-3%,0%,-5%,?
CCOC(=O)N1CCN(C2=Nc3cccc4cccc2c34)CC1,-22%,nt,2%,0%,-28%,-8%
Cc1ccc(-n2c(O)c(C=NC3CCS(=O)(=O)C3)c3ccccc3c2=O)cc1C (configuration not stated),-20%,?,-8%,-19%,18µM*,10µM*
CC(=O)N[C@@H](C)C(=O)NCC1Cc2cccc(-c3ccccc3C(F)(F)F)c2O1 (some centres not stated),nt,nt,nt,nt,-22%,9%
COc1ncc2nc(-c3cccs3)c(=O)n(CCc3ccccc3)c2n1,nt,nt,nt,nt,25%,18%
NC(=O)CC(NC(=O)Cc1cccc2ccccc12)c1ccc(N2CCN(c3ccc(F)cc3)CC2)c([N+](=O)[O-])c1 (configuration not stated),13%,23,50%,8%,?,?
CCOC(=O)Cn1ccc2cc(S(=O)(=O)N3CCCC3)ccc21,7%,33,nt,9%,-1%,-3%
COc1ccc(/C=N/n2c(-c3ccc(C)cc3)n[nH]c2=S)cc1OC,0%,-51*,-9%,17%,?,?
Cc1cc(=O)oc2cc(OCC(=O)OCC(=O)Nc3c(C)n(C)n(-c4ccccc4)c3=O)ccc12,12%,-11,-5%,17%,-2%,-4%
COC(=O)c1ccc(NC(=O)c2c(NCc3ccc(OC)c(OC)c3)sc3c2CCCC3)cc1,nt,nt,nt,nt,5.2µM*,2.9µM*
c1ccc(Cc2cc(-c3ccccc3)on2)cc1,-13%,-13,nt,-30%,-9%,-15%
O=C(Nc1cccc(Cl)c1)c1cccc(Oc2ccc([N+](=O)[O-])cc2Cl)c1,?,-59*,-22%,?,?,?
COc1cc(Cl)c(C)cc1NC(=O)c1cc2c(Cl)nc3ccc(C)cc3c2s1,nt,nt,nt,nt,-18%,-4%
CC(C)NS(=O)(=O)c1ccc(OCC(=O)N2CCN(c3ccccc3)CC2)cc1,7%,21,4%,0%,?,-5%
SMILES,HT1080 IDH1KD tx,IL1B secr inh,uPA surface inh,HT1080NT lethal,TDP1 cell noCPT,TDP1 cell CPT
COc1ccc(C(=O)C2CCCN(Cc3ccc4nonc4c3)C2)c(OC)c1 (configuration not stated),-26%,-69*,0%,-15%,?,12µM*
CCCCn1c(Oc2ccc(C(=O)OC)cc2)nc2c1c(=O)n(C)c(=O)n2C,5%,-73*,16%,-11%,11µM*,16µM*
CC(=O)c1cccc(-c2ccc3c(c2)C(C)(Cc2ccc(S(C)(=O)=O)cc2)C(=O)N3)c1 (configuration not stated),5%,-6,nt,1%,-25%,?
CCOC(=O)c1sc(NC(=O)c2ccccc2OC)nc1C,-3%,-21,-5%,-1%,?,8.2µM*
COc1cccc(NC(=O)C2(C)CCN2C(=O)Cc2ccc(-c3ccccc3)cc2)c1 (configuration not stated),?,-13,nt,?,15µM*,?
CCC(C)(C)n1nnnc1C(c1cc2ccc(OC)cc2[nH]c1=O)N1CCCCC1 (configuration not stated),0%,-21,-1%,0%,?,?
COc1cccc(/C=C2\SC(=S)N(CC3CCCO3)C2=O)c1 (configuration not stated),-20%,-71*,-6%,2%,-7%,-3%
CCNc1ncc2nc(-c3ccc(F)cc3)c(=O)n(-c3ccccc3)c2n1,nt,nt,nt,nt,-1%,4%
COc1ccc(C(=O)NCc2nnc(SCC(=O)N3CCCC3)o2)cc1OC,14%,-55*,8%,6%,11%,12%
CCOc1ccccc1NC(=O)CN(c1ccc(C)cc1)S(=O)(=O)c1c(C)noc1C,-13%,-8,-1%,-15%,?,?
Cc1ccc2nc(C(=O)N3CCc4c([nH]c5ccccc45)C3c3ccccn3)cn2c1 (configuration not stated),-1%,-59*,-3%,-18%,21µM*,?
Cc1nc(-c2ccc(C(=O)N3CCCC3)cc2)cs1,-15%,-1,-6%,-15%,-27%,-1%
Cc1nc(C(=O)N2CCCC(N3CCN(c4ccc(F)cc4)CC3)C2)cs1 (configuration not stated),7%,54,nt,-1%,15µM*,21µM*
COc1ccc(-c2noc(N3CCCC(C(=O)Nc4ccc(C(C)=O)cc4)C3)n2)cc1 (configuration not stated),-5%,?,4%,-18%,?,?
Cc1nc2ccccc2n1CCc1nc2c3ccccc3nc(SCC(=O)NCc3ccco3)n2n1,?,-11,27%,?,?,?

# Source: PubChem BioAssay (National Center for Advancing Translational Sciences (NCATS))
